Results from PubChem BioAssay AID1347416 (National Center for Advancing Translational Sciences (NCATS), 2020).
Among all 4,100 compounds or so, about 1,600 (39%) were called active. Another 25% or so got no clear call; they are omitted. Some of the results follow. Values without a mark were called inactive. The call rests on the fitted dose curve; in most records, active means well fitted inhibition curve with a large enough effect; inconclusive means small, poorly fitted or top-dose-only effect; inactive means no such curve, though single readings can be large or run the other way.

experiment: qHTS Validation assay for Inhibitors of Plasmodium falciparum Dd2 growth in vitro; further: nearly all actives have a fitted effect of over 70% in size; settings: P. falciparum Dd2 in RBCs, SYBR Green growth, 72 h; series mostly up to 28.7 µM; activity change, negative = inhibition: at the top concentration
Method in brief: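 P. falciparum Dd2-infected red blood cells (2.5% hematocrit, 0.3% parasitemia) grown 72 h at 37 °C under 5% O2 with compounds in a titration, 29 uM to 0.5 nM final. Growth read as SYBR Green-1 fluorescence after ~16 h lysis; artesunate 300 nM as positive control.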
On the % scale 0 is the no-effect control and ±100 the full control effect; potency means the concentration at half of the fitted maximal effect.

Structure (SMILES) | activity change, negative = inhibition | Potency
O=C(NC1C[C@H]2CC[C@@H](C1)N2C(=O)c1ccco1)c1ccncc1 (stereo partly specified) | 20% | 
O=C(CN(C(=O)c1cccc([N+](=O)[O-])c1)C1CCCCC1)Nc1ccc(Cl)c([N+](=O)[O-])c1 |  | 13.3 µM (active)
COc1ccc(/C=C/C(=O)NCCc2ccc(OC)c(OC)c2)cc1 | 10.2% | 
Oc1c(CN2CCCC2)cc(COCc2ccccc2)c2cccnc12 |  | 6.68 µM (active)
CCc1nc2c(c(-c3ccc(Cl)cc3)n1)CCN(CC1CCCCC1)CC2 | -2.24% | 
CC(=O)NC1CC(c2cc(NCCCOC3CCN(C)CC3)ncn2)C1 (stereo unspecified) | 29% | 
Cc1ccc(Oc2c(CCC(=O)NC(C)C)c(C)nn2-c2ccccc2)cc1 | -18.5% | 
Cc1cc(Nc2ccc(Br)c(C)c2)n2nc(C)nc2n1 |  | 1.33 µM (active)
COc1cc(NC(=O)CSc2nc(-c3ccc(C(C)C)cc3)no2)cc(OC)c1 |  | 0.842 µM (active)
O=C(NCc1ccccn1)C1c2ccccc2C(=O)N(C2CCCC2)C12CCCCC2 (stereo unspecified) | -27.1% | 
COc1ccc(CCn2c(=N)c(C(=O)NCc3ccco3)cc3c(=O)n4cccc(C)c4nc32)cc1 |  | 1.68 µM (active)
CC(C)CN(CCNC(=O)c1cc(-c2ccc(Cl)s2)nc2ccccc12)CC(C)C |  | 7.5 µM (active)
COc1ccc(-c2cc3c(=O)n(CCNC(=O)c4ccc(C)c(F)c4)ccn3n2)cc1 | -1.49% | 
CC(C)c1ccc(C2c3[nH]c4ccccc4c3C[C@H]3C(=O)N(c4ccccc4C(=O)N4CCC(C(=O)O)CC4)C(=O)N23)cc1 (stereo partly specified) |  | 6.68 µM (active)
Oc1ccccc1-c1cc(-c2cccnc2)c2cncn2c1 |  | 1.72 µM (active)
O=S(=O)(c1ccc2ccccc2c1)N1CCN(C(=S)Nc2ccccc2F)CC1 |  | 4.22 µM (active)
Cc1onc(-c2ccc(Cl)cc2)c1-c1ccnn1S(=O)(=O)c1cccc(C(F)(F)F)c1 |  | 4.73 µM (active)
COc1ccc(C(=O)N2CCC(Cc3nc(-c4cccnc4)n[nH]3)C2)cc1F (stereo unspecified) | 18.9% | 
CC(Oc1ccccc1)C(=O)NC1CCN(c2cc(C(F)(F)F)ncn2)CC1 (stereo unspecified) | -10.9% | 
CC(C)(C)n1nnnc1C(c1cc2cc3c(cc2[nH]c1=O)OCO3)N1CCN(c2ccccc2)CC1 (stereo unspecified) |  | 7.5 µM (active)
O=C1c2ccccc2C(=O)c2[nH]c(=O)[nH]c21 |  | 5.96 µM (active)
CC(C)(C)CN[C@H]1C[C@@H](Cc2cc(CN3CCOCC3)on2)C1(C)C | 3.76% [at 43.1 µM] | 
O=C(CC1C(=O)NCCN1Cc1cccc(Oc2ccccc2)c1)NCc1ccco1 (stereo unspecified) | 45.2% | 
CCc1ccc(N=C2NC(=O)CC(C(=O)Nc3ccc(OC)cc3)S2)cc1 (stereo unspecified) | -23.4% | 

Structure (SMILES) | activity change, negative = inhibition | Potency
CCN(Cc1nc2ccccc2n1C)c1ccccc1 | 6.82% | 
Cn1nnnc1SCCCNCc1cccc(OCc2ccccc2)c1 |  | 9.44 µM (active)
CCN1CCN(c2nc3c(s2)CN(C(=O)Cc2cccnc2)CC3)CC1 | 29.4% | 
CCC(Sc1nc2c(c(=O)n1CC)SC(C)C2)C(=O)OC (stereo unspecified) | 22.8% | 
CCOc1cccc(/C=N/Nc2nc(N3CCCC3)nc(N3CCCC3)n2)c1O | -13.7% | 
CCCc1noc(-c2ccn3c(CNC(=O)C(C)Oc4ccccc4)nnc3c2)n1 (stereo unspecified) | -11.4% | 
COc1ccc(-n2nc(C(=O)NCCc3ccc(OC)c(OC)c3)c3c4ccccc4n(C)c3c2=O)cc1Cl |  | 2.99 µM (active)
CCn1cc(CN2CCCC(c3nc(C(C)C)no3)CCNC(=O)CC2)cn1 (stereo unspecified) | 15.1% | 
COc1ccc(C2c3ccc4ccccc4c3Oc3ncn(CCCN(C)C)c(=N)c32)cc1 (stereo unspecified) |  | 2.99 µM (active)
CCOC(=O)c1cnc(-n2nc(C)cc2C)nc1NNc1nc(-c2ccccc2)cc(-c2ccccc2)n1 |  | 2.11 µM (active)
CCN(CC)c1cc(C)c2cc(NC(=O)/C=C/c3cc(OC)c(OC)c(OC)c3)ccc2n1 |  | 4.73 µM (active)
CCOC(=O)c1c(NC(=O)COc2ccc(F)cc2)sc2c1CCC(C)C2 (stereo unspecified) | 21.2% | 
CCCCCCCNC(=O)C1(CC2CC(c3ccc(Cl)cc3)=NO2)CCN(C(=O)c2cc(OCC)c(OCC)c(OCC)c2)CC1 (stereo unspecified) |  | 3.35 µM (active)
CC1(c2ccccn2)Nc2ccccc2-c2nc3ccccc3n21 (stereo unspecified) |  | 5.31 µM (active)
Cn1cc(CC(=O)N2CCCc3ncc(C(=O)Nc4cccnc4)cc32)c2ccccc21 | -27.4% [at 43.1 µM] | 
COc1cncc(Nc2ncc(-c3c(C)noc3C)c3c2OCC3)c1 | -18.9% [at 43.1 µM] | 
CCOC(=O)c1c[nH]c2c(C)cc(C)cc2c1=O |  | 4.22 µM (active)
CCCN(CCC)CCCNc1ccc(C(=O)Nc2cccc(OC)c2)cc1[N+](=O)[O-] |  | 5.96 µM (active)
COc1cc(NS(=O)(=O)c2cnc(N)nc2)cc(OC)c1 | 0% | 
CCOc1ccc(-n2c(SCC(N)=O)nc3sc4c(c3c2=O)CCN(C)C4)cc1 |  | 15 µM (active)
COc1cc2c(cc1OC)C(c1ccccc1N)=NCC2 | -18.1% | 
COc1ccccc1-n1c(SCC(=O)NC(C)(C)C)nc(O)cc1=O | 12.2% | 
Cc1ccc(S(=O)(=O)c2nnn3c2nc(N2CCN(c4ccccn4)CC2)c2ccccc23)cc1 |  | 7.5 µM (active)
Clc1ccc2c(NCc3ccccn3)ccnc2c1 |  | 2.11 µM (active)

Structure (SMILES) | activity change, negative = inhibition | Potency
O=c1c(NCCc2ccccc2)c(-c2ccccc2)c1=O | -27.2% | 
c1csc(-c2cn3ccc4ccccc4c3n2)c1 | 22.6% | 
CC(=O)N1CCc2cc(S(=O)(=O)CCC(=O)N3CCC(CCOc4ccccc4)C3)ccc21 (stereo unspecified) | -21.9% | 
Cc1cc(N2CCC(N(C)C3CCCC3)CC2)nc2cc(O)ccc12 |  | 5.96 µM (active)
c1cncc(-c2nnc(-c3cccnc3)nn2)c1 | 189% | 
O=C(c1ccccc1-c1ncc[nH]1)N1CC[C@@H](c2ccc3c(c2)OCO3)[C@H](O)C1 | 12.5% | 
O=C(c1ccc(F)c(Cl)c1)N1CCN(c2cc(C(F)(F)F)ncn2)CC1 | 5.98% | 
COc1cccc(CC(=O)N2CCCC(CN3CCCC3)CC2)c1 (stereo unspecified) |  | 15 µM (active)
O=C(CC1C(=O)N(Cc2ccccc2)C(=S)N1CCN1CCOCC1)Nc1ccc(F)cc1 (stereo unspecified) |  | 5.31 µM (active)
COc1cc2nc(NCc3ccccc3)n3nc(-c4ccccc4)nc3c2cc1OC |  | 0.422 µM (active)
Cc1cc(NC(=O)CSc2nc3c(c(=O)n2Cc2ccccc2)SC(C)C3)no1 (stereo unspecified) | 175% | 
CCn1c2c(c(=N)c3c1CCC3)CCCC2 |  | 13.3 µM (active)
O=C(Cc1cccc(F)c1)N1CCCC(Cc2nc(C3CCOCC3)no2)C1 (stereo unspecified) | -15.4% | 
CCCCNc1nc2sc3c(c2c(=O)n1-c1cccc(Cl)c1)CCN(C)C3 |  | 9.44 µM (active)
CC(=O)N1Cc2ccccc2CC2(CCN(CC3CCOCC3)C2)C1 (stereo unspecified) | 12.6% | 
COc1ccccc1C(=O)NCCn1ccn2nc(-c3cc(C)ccc3C)cc2c1=O | -2.98% | 
CN1CCN(c2ccc(-c3cccc(N)c3)nn2)CC1 | -6.65% | 
CCOC(=O)c1cc(-c2ccc(OC)cc2)n(CCC(=O)Nc2cccc(C(C)=O)c2)c1C |  | 0.211 µM (active)
CNC(=O)c1ccsc1NC(=O)CCS(=O)(=O)c1ccccc1 | 23.9% | 
O=C(Nc1ccc(S(=O)(=O)N2CCOCC2)cc1)c1cc(-c2cc(Cl)ccc2O)n[nH]1 |  | 2.66 µM (active)
CCc1nc2c(c(-c3ccc(O)cc3)n1)CCN(Cc1ccc(OC(F)(F)F)cc1)CC2 |  | 1.5 µM (active)
CCCCCCC(O)(c1ccc(OC)cc1)C(CN1CCOCC1)c1ccccc1 (stereo unspecified) |  | 4.22 µM (active)
Cc1cccnc1CNC[C@H]1O[C@@H]2C[C@@H](CC(=O)N3CCOCC3)O[C@@H]2[C@@H]1O | 0% [at 43.1 µM] | 
Cc1ccc([S+](=O)([O-])NC2CCCN(c3nc4ncccc4o3)C2)cc1 (stereo unspecified) | 0% | 

Structure (SMILES) | activity change, negative = inhibition | Potency
COC(C)c1ccc(-c2cc(C(=O)O)cc(S(=O)(=O)NC(C)C)c2)cc1 (stereo unspecified) | 33.1% | 
CC(Sc1nc2cc([N+](=O)[O-])ccc2n1-c1cccc(C(F)(F)F)c1)C(=O)NC(N)=O (stereo unspecified) | -0.926% | 
CC(C)CCN(CCC(C)C)CC(O)Cn1c2ccccc2c(=O)c2ccccc21 (stereo unspecified) |  | 1.88 µM (active)
O=c1cc(CSc2ccc(Cl)cc2)nc(-c2ccccn2)[nH]1 |  | 5.96 µM (active)
Cc1ccc(-c2nc(C)c(C(=O)O)s2)cc1 | 29.2% | 
CCOc1ccc(NC(=O)c2ccc3c(c2)N(C)C2CCCN2C3=O)cc1 (stereo unspecified) | 0% | 
Cc1ccc(CN2CCOC[C@H]2c2ncc(C(C)(C)C)[nH]2)cc1 |  | 13.7 µM (active)
CCc1cccc(NC(=O)N2CCc3nc4cc(-c5ccc(OC)cc5)[nH]n4c(=O)c3C2)c1 | -5.7% | 
CC(=O)Nc1ccc(CN2CCn3c(nn(-c4ccc(Cl)cc4)c3=O)C2)cc1 | 14.2% | 
Cn1cccc1CN1CCC(N2CC(OCC3CC3)C23CCCCC3)CC1 (stereo unspecified) |  | 7.5 µM (active)
Cc1nn2c(c1-c1ccccc1[S+](C)(=O)[O-])N(CCC(C)C)CCC2 |  | 9.68 µM (active)
COc1ccc(CN2C(=O)C(NC(=O)c3ccccc3C)(C(F)(F)F)N=C2c2ccccc2)cc1 (stereo unspecified) | 14.3% | 
N=c1c2c(n(Cc3ccc(F)cc3)c3c1CCC3)CCC2 |  | 3.35 µM (active)
O=C(Nc1cccc2ccccc12)O[C@@H]1CO[C@H]2[C@@H]1OC[C@@H]2n1nnnc1-c1ccc(-c2ccccc2)cc1 | 36.3% | 
O=C(c1cnn2c(C(F)F)cc(-c3ccccc3)nc12)N1CCCCC1c1cccnc1 (stereo unspecified) |  | 8.41 µM (active)
CCOc1ccc(N2C(N)=NC(N)=NC2(C)C)cc1 | 47.6% | 
CCOc1ccc(-c2cc3c(=O)n(CCNC(=O)c4ccc(OC)c(F)c4)ccn3n2)cc1 | -12.6% | 
Cc1cc(=O)n(CC(=O)Nc2ccccc2F)c(N2CCc3ccccc3C2)n1 | -14.7% | 
Cc1cc(Nc2ccccc2)nc2cc(O)ccc12 |  | 0.422 µM (active)
CCCCn1c2ccccc2c2nnc(SCC(=O)Nc3ccc(NC(C)=O)cc3)nc21 | 9.73% | 
O=C(O)Cc1sc(Nc2ccccc2Cl)nc1-c1ccccc1 | 12% | 
O=C(Nc1ccccc1)N1CCC(N2CC(OCC3CC3)C23CCOCC3)CC1 (stereo unspecified) | -22.8% | 
CCOC(=O)c1nc2cc3n(c(CC(C)C)c-2c1C)CC(C)=C3C |  | 7.5 µM (active)
CCOc1ccc(NC(=O)c2oc3ccccc3c2NC(=O)c2cc(C)cc(C)c2)cc1 | -26.5% | 
